Results taken from PubChem BioAssay AID1903 (Southern Research Specialized Biocontainment Screening …, 2009).
“And” between values parts separate entries of the source, which are not always exact repeats. Equal values may be shown once. About 1,200 (0.39%) of roughly 310,000 compounds were called active. No rule for the calls is given here. Not all results are given here. Measured potencies and affinities stand elsewhere.

target: Large T antigen (Simian virus 40) (UniProt P03070); experiment: SV40 large T antigen inhibitors, biochemical (AID 1903); details: SV40 large T antigen ATPase/helicase inhibition assay; at 20 µM; stronger effect = higher value
Sequence (P03070 whole entry, looked up): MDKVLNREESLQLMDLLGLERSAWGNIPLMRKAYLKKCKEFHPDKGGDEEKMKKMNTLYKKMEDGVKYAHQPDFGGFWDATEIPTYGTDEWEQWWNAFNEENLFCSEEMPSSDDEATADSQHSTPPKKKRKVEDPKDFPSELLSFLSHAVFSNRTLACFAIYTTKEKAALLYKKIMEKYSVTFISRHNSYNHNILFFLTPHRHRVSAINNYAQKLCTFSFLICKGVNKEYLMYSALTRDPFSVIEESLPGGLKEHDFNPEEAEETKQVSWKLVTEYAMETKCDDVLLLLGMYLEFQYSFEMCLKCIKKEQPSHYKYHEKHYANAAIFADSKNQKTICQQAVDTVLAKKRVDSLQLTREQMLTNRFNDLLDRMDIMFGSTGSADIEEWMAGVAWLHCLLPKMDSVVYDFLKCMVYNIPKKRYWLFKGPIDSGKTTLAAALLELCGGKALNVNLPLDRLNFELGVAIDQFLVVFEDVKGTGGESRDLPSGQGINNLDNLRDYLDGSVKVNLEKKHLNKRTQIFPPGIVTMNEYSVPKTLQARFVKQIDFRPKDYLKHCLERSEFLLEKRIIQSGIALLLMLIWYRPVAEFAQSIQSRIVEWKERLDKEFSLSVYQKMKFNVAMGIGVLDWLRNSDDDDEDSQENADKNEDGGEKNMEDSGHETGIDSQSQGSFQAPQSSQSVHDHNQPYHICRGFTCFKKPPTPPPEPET

inhibition, inactive:
COc1ccc(Cn2c(=O)[nH]c3cc(C(=O)NC4CCN(Cc5ccccc5)CC4)ccc32)cc1 1.67%, COc1ccc(C(CNC(=O)COc2ccc(F)cc2Br)N2CCCC2)cc1 (centres undefined) 5.54%, O=c1nc2n(c3cccc(Cl)c13)CCCCC2 5.2%, Cn1c(=O)n(CC(N)=O)c(=O)c2c1nc1n2CCCN1Cc1ccccc1 5.61%, CC(C)(C)C(=O)NC(=S)Nc1ccccc1F 0.75%, CC1=NN(c2ccccc2)C(=O)/C1=C/C=C/c1ccccc1 9.74%, CC1=NN(c2ccc(C(=O)OC(C)C)cc2)C(=O)/C1=C\C=C\c1ccco1 12.7%, O=C(/C=C/c1ccco1)Nc1cc(Cl)ccc1C(=O)O 21.9%, CCOC(=O)c1ccc(N2N=C(C)/C(=C/C=C/c3ccco3)C2=O)cc1 21%, CC1=NN(c2ccc(Cl)c(C(=O)O)c2)C(=O)C1 27.9%, CC1=NN(c2ccccc2)C(=O)/C1=C\C=C\c1ccccc1 19.4%, COC(=O)c1cc(NC(=O)Cn2c(=O)cnc3ccccc32)cc(C(=O)OC)c1 24%, CCCCc1c(O)nc(SCC(=O)NC(C)(C)C)n(-c2ccccc2C)c1=O 0.223%, Cc1ccc(NC(=O)c2oc3ccccc3c2NC(=O)C2CC2)cc1 12.7%, Cc1cc(NC(=O)/C=C\C(=O)O)c([N+](=O)[O-])cc1C 9.88%, CCCn1c(N)c(C(=O)CSc2n[nH]c(-c3ccc(C)cc3)n2)c(=O)[nH]c1=O 8.37%, CC(C)C[C@H]1CN=C(Nc2ccccc2)N1CCCC1CCCC1 16.4%, O=c1[nH]c(=O)c2nnc(N/N=C/c3ccccc3F)nc2[nH]1 11.5%, Oc1ccc(/C=N\Nc2nncc(-c3ccccc3)n2)cc1 28.1%, CC(C)C(NS(=O)(=O)c1cccc2nsnc12)C(=O)Nc1nc2ccc(Cl)cc2s1 (centres undefined) 1.74%, COc1ccc(N2C(=O)NC(=O)C2=O)cc1 1.84%, COc1ccc(S(=O)(=O)Nc2c(C(=O)O)[nH]c3ccccc23)cc1 11.7%, Nc1nc(Nc2ccccc2Cl)cc(=O)[nH]1 10.8%, COCn1c(-c2ccc(OC)c(OC)c2)nc2ccccc21 3.62%, O=C1CS/C(=N\N=C\c2ccco2)N1c1ccccc1 31.1%, COc1ccc2cc(S(=O)(=O)n3cnc(C)c3)ccc2c1 3.48%, CCN(CC)c1ccc(/C=N/NC(=O)CN2CCCc3ccccc32)cc1 13.9%, CCN1CCN(C(=O)NC2CC(=O)N(c3ccc(OC)cc3)C2)CC1 (centres undefined) 24.6%, COc1ccc(N2CC(NC(=O)N3CCN(c4ccccc4)CC3)CC2=O)cc1 (centres undefined) 21.7%, CNC(=S)N1CCN(c2cccc(OC)c2)CC1 -1.1%, COc1ccc(N2CCN(C(=S)Nc3ccccc3)CC2)cc1 17.3%, CCC(Sc1nc(N)c(NC(=O)c2ccc(OC)cc2)c(=O)[nH]1)C(=O)O (centres undefined) 7.11%, Cc1cc(NC(=O)CSc2nc(N)c(NC(=O)c3ccc(F)c(F)c3)c(=O)[nH]2)no1 5.69%, N#CC(C#N)=C1c2cc(S(N)(=O)=O)ccc2-c2ccc(S(N)(=O)=O)cc21 3.73%, N=C1/C(=C\c2ccc(OCc3ccccc3)cc2)C(=O)N=C2SC(N3CCCC3)=NN12 10.7%, O=c1[nH]c(CSc2nnc(-c3ccccc3)n2-c2ccccc2)nc2ccccc12 3.3%, COc1cccc(C(=O)NCC(=O)N2CCC3(CC2)NCCc2[nH]cnc23)c1OC 28.6%, O=C(CSc1nc(-c2ccco2)cc(C(F)(F)F)n1)Nc1ccccc1C(F)(F)F 13.3%, O=C(O)C1CC(=O)N(c2ccc(OCc3c(F)cccc3Cl)cc2)C1 (centres undefined) 1.79%, Cc1ccc(-c2oc3ncnc(N)c3c2-c2ccc(C)cc2)cc1 5.86%, COc1ccc(-c2oc3ncnc(N)c3c2-c2ccccc2)cc1 5.94%, Cc1cc(NC(=O)CSc2nc3ccccc3n2CC(=O)N2CCC(C)CC2)no1 -5.11%, NC1=NC(=O)C2(COC(c3ccncc3)OC2)S1 (centres undefined) 3.62%, CC(C)CSc1nc2ccccc2n1CC(=O)O 9.25%, CC(=O)N1C(=O)N(C(C)=O)C2C1N(C(C)=O)C(=O)N2C(C)=O (centres undefined) 5.35%, O=C1CCCN=C(Nc2ccc(F)c(Cl)c2)S1 9.56%, CN1CCN(/C=C2\SC(=S)NC2=O)CC1 5.4%, CN1C(=O)/C(=C\C=C2/CCCN2C)N(C)C1=S 17.1%, COc1ccc(-c2cc(C(=O)Nc3cccc(Cl)c3)no2)cc1 7.5%, O=C(COc1ccc(F)cc1)Nc1cc(S(=O)(=O)N2CCCCC2)ccc1N1CCCCC1 16%, N#CC1=C2SCN(Cc3ccco3)CN2C(=O)CC1c1ccccc1F (centres undefined) 21.6%, N#CC1=C2SCN(c3ccc(F)cc3)CN2C(=O)CC1c1cccc(F)c1 (centres undefined) 35.6%, N#CC1=C2SCN(c3ccccc3)CN2C(=O)CC1c1c(Cl)cccc1Cl (centres undefined) 33.9%, CCc1ccccc1N1CSC2=C(C#N)C(c3ccccc3F)CC(=O)N2C1 (centres undefined) 54.3% and 27%, N#CC1=C2SCN(Cc3ccco3)CN2C(=O)CC1c1cccc2ccccc12 (centres undefined) 24.4%, N#CC1=C2SCN(Cc3ccccc3)CN2C(=O)CC1c1ccccc1F (centres undefined) 35.3%, COc1ccccc1Nc1nc(NCCO)nc(N)c1[N+](=O)[O-] 7.82%, COc1ccc(-c2cc(-c3n[nH]c(=S)n3-c3ccccc3OC)[nH]n2)cc1 32.3%, O=c1cc(-c2ccccc2)nc(N2CCN(Cc3ccc4c(c3)OCO4)CC2)[nH]1 9.11%, O=C(N/N=C/c1cccnc1)c1cccc(N2CCCC2=O)c1 0.45%, Cn1cccc1Cc1nnc(SCC(=O)NCCc2ccccc2)n1C -0.6%, Cc1noc(C)c1C(=O)N1CCCC(Nc2ccc(C(C)C)cc2)C1 (centres undefined) -5.88%, CC(C)c1ccc(NC2CCCN(C(=O)c3ccco3)C2)cc1 (centres undefined) 19.6%, COC(=O)c1cccc(C(=O)N2CCCC(Nc3ccc4c(c3)OCCO4)C2)c1 (centres undefined) 29.8%, COc1ccc(OC)c(C(=O)N2CCCC(Nc3ccc(F)cc3)C2)c1 (centres undefined) 23%, Cc1ccc(NC2CCCN(C(=O)c3c(C)noc3C)C2)cc1C (centres undefined) 21.2%, COc1ccc(NC2CCCN(C(=O)c3ccc4nccnc4c3)C2)cc1OC (centres undefined) 32.5%, COc1ccc(NC2CCCN(C(=O)c3ccc4nc(C)c(C)nc4c3)C2)cc1OC (centres undefined) 26.4%, COc1ccc(C(=O)N2CCCC(Nc3ccc(F)cc3)C2)c(OC)c1 (centres undefined) 12%, COc1ccc(-n2cnc3cc(C(=O)NCC4CCCO4)ccc32)cc1 (centres undefined) 3.91%, CN(C)CCCN(C(=O)c1ccco1)c1nc2ccc(F)cc2s1 7.29%, C(=N\N1CCN(c2ccccc2)CC1)/c1ccccc1 8.2%, COC(=O)[C@@H]1C[C@H]2CC[C@H](O)C[C@H]2N1Cc1ccc(Cl)cc1 8.58%, N#Cc1c(/N=C/c2ccc(-c3ccccc3C(=O)O)o2)sc2c1CCCC2 13.3%, CCOC(=O)C1CCN(C(=O)CCNC(=O)c2cc(OC)c(OC)c(OC)c2)CC1 4.64%, CCOC(=O)CSc1nnc(NC(=O)c2ccco2)s1 -8%, Cc1ccc(N(CC(=O)NCC2CCCO2)C(=O)Cn2nnc(-c3cccs3)n2)cc1 (centres undefined) 24.6%, Cc1ncc(CN2CCC(CO)(Cc3ccccc3)CC2)s1 2.75%, COc1ccc(NC2CCCN(C(=O)c3ccncc3)C2)cc1 (centres undefined) 51.8%, COc1ccc(NC2CCCN(C(=O)c3ccc(C(C)=O)cc3)C2)cc1 (centres undefined) 46.3%, O=C(Nc1cccnc1)/C(N=Nc1c(Cl)cccc1Cl)=C(\O)c1ccccc1 0.28%, C/C(=N\NC(=O)CC#N)c1cc2ccc(O)cc2oc1=O 21.8%, C/C(=N/NC(=O)c1ccncc1)c1cc2ccc(O)cc2oc1=O 12.9%, CCc1noc(C)c1C(=O)N1CCN(S(=O)(=O)c2c(C)c(C)cc(C)c2C)CC1 5.1%, O=C(O)CCC(=O)c1cccc2ccccc12 6.26%, O=C(O)c1ccccc1C(=O)c1cccc2ccccc12 8.24%, CS(=O)(=O)N1CCCC(C(=O)N2CCN(c3cccc(Cl)c3)CC2)C1 (centres undefined) 9.69%, COc1ccccc1NC(=S)N(CCCN1CCOCC1)Cc1ccccn1 12.9%, CSc1nc2ccc(S(=O)(=O)N3CCCCC3)cc2s1 4.61%, Cc1nc2ccc(S(=O)(=O)N3CCCCC3)cc2s1 2.61%, COc1ccc(NC(=O)CC2C(=O)N(c3ccc(F)cc3)C(=S)N2NC(=O)c2ccc(Cl)cc2)cc1 (centres undefined) 8.76%, O=C(Nc1ccc(F)cc1)c1ccc2nc[nH]c2c1 7.49%, CN(C)c1ccc(NC(=O)c2ccc3nsnc3c2)cc1 18.4%, COc1cc(C(=O)Nc2ccncc2)cc(OC)c1OC 5.76%, O=C(Nc1ccc(Br)cc1)c1cccc(N2C(=O)CCC2=O)c1 7.57%, O=C(Nc1ccccc1)c1cccc(N2C(=O)CCC2=O)c1 5.21%, COc1cc(C(=O)Nc2ccc(Nc3ccccc3)cc2)cc(OC)c1OC 12.4%, CCCOc1ccc(C(=O)Nc2ccc(N(C)C)cc2)cc1 32%, CC(C)Oc1ccc(NC(=O)c2ccncc2)cc1 3.7%
